Experimental data as given in the supplement of paper PMC10933113.
Structures can show the parent of a compound that is named as a salt. ± gives the uncertainty stated by the source.

What follows are compounds tested on THP-1 (assay: CD54 surface expression induction over DMSO control (% over DMSO); higher = stronger dendritic cell activation). Conditions: exposure time: 24 h.
Procedure: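 hCLAT-like CD54 and CD86 surface expression on THP1 cells after 24 h exposure at a single concentration (highest non-cytotoxic concentration, or 100-200 µM if not cytotoxic). Flow cytometry (iQue) was run on 5,000 live cells.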
In the case of `O=C1OC(OC(=O)c2cccnc2Nc2cccc(C(F)(F)F)c2)c2ccccc21` (stereo not given) [Talniflumate] (100 µM), the “CD54 surface expression induction” value is reported as 1.7 ± 0.62. With `NC(=O)N/N=C/c1ccc([N+](=O)[O-])o1` [Nitrofurazone] (200 µM) the “CD54 surface expression induction” value was 15.9 ± 5.6. For `CCC(=O)C=Cc1ccc(OC)cc1` [1-(4-Methoxyphenyl)-1-pentene-3-one] (200 µM), the “CD54 surface expression induction” value was -15.2 ± 1.7. For `CCCSS/C(CCO)=C(/C)N(C=O)Cc1cnc(C)nc1N` [Prosultiamine] (10 µM), the “CD54 surface expression induction” value was -0.63 ± 2.5. With `O=C1c2ccccc2C(=O)C1c1ccc2ccccc2n1` [D & C Yellow II] (10 µM) the “CD54 surface expression induction” value was -4.43 ± 3.6. In the case of `CC(C)CC(NC(=O)OCC1c2ccccc2-c2ccccc21)C(=O)O` (stereo in doubt) [N-(9-Fluorenylmethoxycarbonyl)-L-leucine] (100 µM), the “CD54 surface expression induction” value is reported as -11.5 ± 0.49. With `O=C(O)CCCCCCCCC(=O)O` [Decanedioic acid] (200 µM) the “CD54 surface expression induction” value was -0.56 ± 5.1. `Sc1nc2ccccc2s1` [2-Mercaptobenzothiazole] (100 µM) was tested, and the “CD54 surface expression induction” value was -13.7 ± 14. `Cc1ccc(N)cc1O` [5-Amino-2-methylphenol] (200 µM) was tested, and the “CD54 surface expression induction” value was 34.1 ± 7.2. For `C=CC(=O)OCCCCCCOC(=O)C=C` [1,6-Hexanediol diacrylate] (100 µM), the “CD54 surface expression induction” value was -4.54 ± 2.9. For `CC(C)c1ccc2cc(C(C)C)ccc2c1` [2,6-Diisopropylnaphthalene] (200 µM), the “CD54 surface expression induction” value was 10.1 ± 1.7. For `O=C(Nc1ccccc1)c1cc([N+](=O)[O-])ccc1Cl` [2-Chloro-5-nitro-N-phenylbenzamide] (200 µM), the “CD54 surface expression induction” value was 4.72 ± 3.4. For `O=C(Oc1ccccc1)c1ccccc1O` [Phenyl salicylate] (200 µM), the “CD54 surface expression induction” value was -8.79 ± 7.5. For `Clc1ccc(C(Cn2ccnc2)OCc2ccc(Sc3ccccc3)cc2)c(Cl)c1` (stereo not given) [Fenticonazole nitrate] (100 µM), the “CD54 surface expression induction” value was 21.1 ± 8.7. In the case of `C=CC(=O)OCCOC(=O)CCC(=O)O` [4-[2-(Acryloyloxy)ethoxy]-4-oxobutanoic acid] (200 µM), the “CD54 surface expression induction” value is reported as -1.6 ± 8.8. In the case of `COc1ccc2cc(CCC(C)=O)ccc2c1` [Nabumetone] (100 µM), the “CD54 surface expression induction” value is reported as -12.2 ± 1.2. `Cc1c(C)n(Cc2ccccc2)c2ccc(C(=O)OCCN(C)C)cc12` [Indocate] (200 µM) was tested, and the “CD54 surface expression induction” value was 30.6 ± 5. `Cc1ccc(O)c(-n2nc3ccccc3n2)c1` [2-(2H-Benzotriazol-2-yl)-4-methylphenol] (100 µM) was tested, and the “CD54 surface expression induction” value was 3.46 ± 3.3. `Nc1ccc2cc3ccccc3cc2c1` [2-Aminoanthracene] (200 µM) was tested, and the “CD54 surface expression induction” value was -52.5 ± 1.6. For `CCOc1ccc2nc3cc(N)ccc3c(N)c2c1` [Ethacridine lactate monohydrate] (200 µM), the “CD54 surface expression induction” value was -29.7 ± 6.5. For `CC(C)(C)c1ccc(C(=O)CCCCl)cc1` [4'-Tert-butyl-4-chlorobutyrophenone] (100 µM), the “CD54 surface expression induction” value was -1.36 ± 1.9. For `CCCCCCC(C)O` (stereo not given) [2-Octanol] (200 µM), the “CD54 surface expression induction” value was -1.7 ± 0.35. With `c1ccc2cc3c(ccc4ccccc43)cc2c1` [Benz(a)anthracene] (200 µM) the “CD54 surface expression induction” value was -2.28 ± 4.7. For `CCC1OCC(COc2ccc(Oc3ccccc3)cc2)O1` (stereo not given) [Diofenolan] (10 µM), the “CD54 surface expression induction” value was -6.06 ± 5.8. For `CC(C)CCCCCCCOC(=O)c1ccc(C(=O)OCCCCCCCC(C)C)c(C(=O)OCCCCCCCC(C)C)c1` [Triisodecyl trimellitate] (163 µM), the “CD54 surface expression induction” value was 10.7 ± 46. `O=c1n(CC2CO2)c(=O)n(CC2CO2)c(=O)n1CC1CO1` (stereo not given) [Triglycidyl isocyanurate] (10 µM) was tested, and the “CD54 surface expression induction” value was 4 ± 1.7. In the case of `Oc1ccc2cc(SSc3ccc4cc(O)ccc4c3)ccc2c1` [6-Hydroxy-2-naphthyl disulfide] (100 µM), the “CD54 surface expression induction” value is reported as 71.9 ± 1.4. With `CC[C@@]1(O)C(=O)OCc2c1cc1n(c2=O)Cc2c-1nc1ccccc1c2/C=N/OC(C)(C)C` [Gimatecan] (10 µM) the “CD54 surface expression induction” value was -15.7 ± 5. `CCCCCCCCCCCC(=O)NCCCN(C)C` [N-[3-(Dimethylamino)propyl]dodecanamide] (200 µM) was tested, and the “CD54 surface expression induction” value was 14.4 ± 11. For `C=C1CC[C@H](O)C/C1=C/C=C1\CCC[C@]2(C)[C@@H]([C@H](C)/C=C/[C@H](C)C(C)C)CC[C@@H]12` [Ergocalciferol*] (100 µM), the “CD54 surface expression induction” value was 108 ± 7.2. `Cn1sccc1=O` [2-Methyl-4-isothiazolin-3-one hydrochloride] (10 µM) was tested, and the “CD54 surface expression induction” value was -19.5 ± 27. For `O=[N+]([O-])c1cc(N(CCO)CCO)ccc1NCCO` (200 µM), the “CD54 surface expression induction” value was 3.92 ± 4.8. For `[Cl][Bi]([Cl])([c]1ccccc1)([c]1ccccc1)[c]1ccccc1` [Triphenylbismuthine dichloride] (10 µM), the “CD54 surface expression induction” value was 15.8 ± 5. In the case of `CC1=C(/C=C/C(C)=C\C=C\C(C)=C\C(=O)O)C(C)(C)CCC1` [9-cis Retinoic acid] (100 µM), the “CD54 surface expression induction” value is reported as 44.4 ± 15. With `COc1cc(C(C)(C)C)c(O)c(C(C)(C)C)c1` [2,6-Di-tert-butyl-4-methoxyphenol] (200 µM) the “CD54 surface expression induction” value was 14.5 ± 0.32.
